Test results as given in PubChem BioAssay AID504840 (Johns Hopkins Ion Channel Center, 2011).
Screen size: about 1,500 compounds; about 890 (59%) were called active.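 How the source made its calls: active means inhibition of the choline-evoked signal at any tested dose together with a fitted dose-response curve; inactive means no inhibition at any dose or no curve.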 So high a share suggests a set chosen from earlier hits. A selection follows. Potency and affinity values are given separately.

biological target: High affinity choline transporter 1 (Homo sapiens) (UniProt Q9GZV3); assay: CHT inhibitors, dose response, cell-based, 5-point CRC, membrane potential dye (AID 504840); conditions: HEK293-CHT, choline-induced depolarization, CHT with LV-to-AA double alanine mutation; series mostly up to 37 µM
Sequence (Q9GZV3 whole entry, looked up): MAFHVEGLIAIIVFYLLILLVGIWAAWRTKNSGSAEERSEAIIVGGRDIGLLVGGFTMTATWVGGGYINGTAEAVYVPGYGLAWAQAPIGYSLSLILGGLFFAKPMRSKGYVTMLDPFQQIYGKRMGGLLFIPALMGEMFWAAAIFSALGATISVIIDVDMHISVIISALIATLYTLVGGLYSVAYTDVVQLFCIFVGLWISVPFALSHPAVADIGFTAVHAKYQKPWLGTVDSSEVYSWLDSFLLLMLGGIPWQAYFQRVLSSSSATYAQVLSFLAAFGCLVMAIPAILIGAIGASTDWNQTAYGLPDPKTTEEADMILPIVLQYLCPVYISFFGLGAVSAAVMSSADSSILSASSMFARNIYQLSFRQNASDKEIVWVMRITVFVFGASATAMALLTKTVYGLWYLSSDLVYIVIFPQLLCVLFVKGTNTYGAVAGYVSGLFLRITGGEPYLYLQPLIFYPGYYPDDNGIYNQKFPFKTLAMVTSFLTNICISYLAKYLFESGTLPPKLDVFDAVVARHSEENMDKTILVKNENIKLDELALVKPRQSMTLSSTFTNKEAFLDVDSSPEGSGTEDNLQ

outcome, inactive:
O=C(Nc1nonc1-c1ccc(Cl)cc1)c1ccco1
Cc1ccc[n+](CC(=O)Nc2cc(C(F)(F)F)ccc2N2CCOCC2)c1
COc1ccc(N(C)S(=O)(=O)c2cccc(C(=O)NC3CCC(C)CC3)c2)cc1 (stereo unspecified)
CC(=O)N1CCN(S(=O)(=O)c2cccc(C(=O)NC3CCC(C)CC3)c2)CC1 (stereo unspecified)
CN1CCN(S(=O)(=O)c2cccc(C(=O)NC3CCCc4ccccc43)c2)CC1 (stereo unspecified)
CC1CCCC(NC(=O)c2cccc(N3CCCC3=O)c2)C1C (stereo unspecified)
Cc1cc(C)nc(SCc2cc(=O)c(OC(=O)c3cc([N+](=O)[O-])ccc3Cl)co2)n1
Cc1ccnc(SCc2cc(=O)c(OC(=O)c3ccc(S(=O)(=O)N(C)C)cc3)co2)n1
O/N=C/c1ccnc(SCc2ccccc2)n1
CCCCNS(=O)(=O)c1ccc2nc(SCC(=O)c3ccccc3OC)[nH]c2c1
Cc1cc(=O)[nH]c(SCC(=O)c2ccc(C)c(C)c2)n1
C=CCNS(=O)(=O)c1ccc(N2C(=O)c3ccccc3C2=O)cc1
CC(NC(=O)c1ccc(N2CCNCC2)c([N+](=O)[O-])c1)C12CC3CC(CC(C3)C1)C2 (stereo unspecified)
Cc1[nH]n(-c2cccc(Cl)c2)c(=O)c1-c1ccccc1
COc1ccc2c(c1)CC(C)C/C2=N\NC(=O)c1ccco1 (stereo unspecified)
CCC(CC)Nc1ccc(C(CC(N)=O)NC(=O)c2ccccc2)cc1[N+](=O)[O-] (stereo unspecified)
NC(=O)CC(NC(=O)c1ccc(Br)cc1)c1ccc(N2CCCCCCC2)c([N+](=O)[O-])c1 (stereo unspecified)
NC(=O)CC(NC(=O)c1ccccc1)c1ccc(N2CCc3ccccc3C2)c([N+](=O)[O-])c1 (stereo unspecified)
NC(=O)CC(NC(=O)c1ccc(Br)cc1)c1ccc(N2CCCCCC2)c([N+](=O)[O-])c1 (stereo unspecified)
COC(=O)CCCCCCCCCC[N+]1(C)CCCCC1
O=S(=O)(Nc1nc2ccccc2s1)c1ccc(Br)s1
COc1ccc(CN2CCN(CC=C(C)C)C(CCO)C2)cc1Cn1cccn1 (stereo unspecified)
O=C(O)c1ccc(/C=C2\COc3ccccc3C2=O)cc1
O=C(O)c1ccc(-c2nc(-c3ccccc3Cl)cs2)cc1
Cc1cc(C)c2nc(N3CCCN(C(=O)c4cnccn4)CC3)c(C#N)cc2c1
Cc1ccc(Nc2nnc(-c3ccc(N4CCOCC4)c([N+](=O)[O-])c3)c3ccccc23)cc1
CN1/C(=C\C=Nc2cc(S(=O)(=O)N3CCOCC3)ccc2N2CCOCC2)C(C)(C)c2ccccc21
Cc1ccc(C(=O)N/C(=C\c2cccs2)C(=O)NC2CCCCC2)cc1
O=C(CSc1nc(C(F)(F)F)cc(=O)[nH]1)Nc1cccc2ccccc12
Cc1ccc(S(=O)(=O)/N=C(/NC(=S)Nc2c(C)n(C)n(-c3ccccc3)c2=O)c2ccccc2)cc1
CCc1nnc(NC(=O)CSc2nnc(-c3ccccc3OC)n2-c2ccccc2)s1
O=C1c2cccc3c(Nc4ccccc4Cl)c([N+](=O)[O-])cc(c23)C(=O)N1CCO
C=Cn1cc[n+](CC(=O)c2ccc(-c3ccccc3)cc2)c1
COCCNc1nc(-n2nc(C)cc2C)nc2sc3c(c12)CCCC3
CCOC(=O)C(Cc1ccccc1)NC(=O)CCCC(=O)c1ccccc1 (stereo unspecified)
Cc1ccc(-c2nn(-c3ccccn3)c(=O)c3ccccc23)cc1
COc1ccc(NC(=O)c2sc(N)nc2-c2ccccc2)cc1
O=C(CCC1CCCN(c2ncccn2)C1)NCc1ccc(F)c(F)c1 (stereo unspecified)
Cn1c(CN2CCN(CCO)CC2)c(C#N)c2ccccc21
S=c1[nH]c2cc(Cl)ccc2s1
Cc1cc(C)nc(NS(=O)(=O)c2ccc(NC(=O)C3COc4ccccc4O3)cc2)n1 (stereo unspecified)
CN(Cc1nc(-c2cccnc2)no1)S(=O)(=O)c1ccc(Br)cc1
O=[N+]([O-])c1ccc(SCCc2ccccn2)cc1
O=C1CSC(=S)N1/N=C/c1c(F)cccc1F
O=[N+]([O-])c1ccc(N2CCCCC2)nc1
CCc1c(C)nc2ncnn2c1N1CCN(S(=O)(=O)c2ccc(OC)cc2)CC1
c1ccc(-c2ccccc2OCc2nnc3n2CCC3)cc1
O=C(NNC(=S)NC1CCCCC1)c1ccccc1O
Cc1ccc2c(c1)C1CN(C)CCC1N2C(=O)c1ccccc1NS(=O)(=O)c1cccc(C(F)(F)F)c1 (stereo unspecified)
CN1CCN(c2ncc(CN3C(=O)c4ccccc4C3=O)s2)CC1
Cc1cccc(C(=O)Nc2sc(-c3ccccc3)cc2C(=O)O)c1
CCc1cccc(CC)c1NC(=O)c1cccc(NC(=O)c2ccccc2)c1
COc1cc(CCC(=O)OCC(=O)NCc2ccc(Cl)cc2)cc(OC)c1OC
Cc1ccccc1C(=O)OC(C)CN1CCN(C)CC1 (stereo unspecified)
CC(C)NS(=O)(=O)c1ccc(CCC(=O)N2CCc3ccccc3C2)cc1
Cc1ccc(-c2csc(NC(=O)c3ccc(Br)cc3)c2C(=O)O)cc1
Cc1ccc(-c2csc(NC(=O)c3ccc(F)cc3)c2C(=O)O)cc1
COc1cc(C(=O)Nc2scc(-c3ccc(C)cc3)c2C(=O)O)cc(OC)c1OC
O=C(COC(=O)C1(c2ccccc2F)CCCC1)N1CCN(C(=O)c2ccco2)CC1
CC1CCN(C(=O)CCCOc2cc(=O)n(C)c3ccccc23)CC1
CC1CCCCC1NC(=O)Cn1nc(-c2ccccc2)ccc1=O (stereo unspecified)
COc1cc(NC2CCCCC2O)c2nc(-c3ccc(Cl)cc3)ccc2c1 (stereo unspecified)
Cc1c(NC(=S)NC(=O)c2ccc(-c3ccc(Cl)cc3)o2)cccc1C(=O)O
C/C(=N\NC1=NCCN1)c1ccc(Cl)cc1
CCCCCNC(=O)c1ccc2c(=O)[nH]c3c(C(=O)NCC4CCCO4)sc(=S)n3c2c1 (stereo unspecified)
CCOCCCn1c(=S)[nH]c2cc(C(=O)N3CCN(C4CCCCC4)CC3)ccc2c1=O
CCOc1cc2[nH]c(=S)n(C(C)C)c(=O)c2cc1OCC
CCOC(=O)C(C)Sc1nnc(NC(=O)c2cccc([N+](=O)[O-])c2C)s1 (stereo unspecified)
O=C(N/N=C/c1cn[nH]c1-c1ccc(Cl)cc1)c1ccc([N+](=O)[O-])cc1
Cc1ccc(C(=O)NCC(=O)OCC(=O)Nc2ccccc2C#N)s1
Cc1c(NC(=O)/C=C/c2cn(-c3ccccc3)nc2-c2ccccc2)c(=O)n(-c2ccccc2)n1C
COc1ccccc1C(=O)NC(C)c1cccc2ccccc12 (stereo unspecified)
Cc1cccc(N2CCN(C(=O)COc3cc(=O)n(C)c4ccccc34)CC2)c1C
CN(C)CCNC(=O)C(=O)NCC(c1ccc2c(c1)OCO2)N1CCN(c2ccc(F)cc2)CC1 (stereo unspecified)
O=S(=O)(Nc1nc2ccccc2s1)c1ccc(Cl)nc1
O=C(NC1CCCCC1)N(Cc1ccccc1)Cc1ccco1
CCN(Cc1ccccc1)S(=O)(=O)c1cc(C(=O)O)ccc1OC
CCc1ccc(OCc2n[nH]c(=S)n2Cc2ccccc2)cc1
O=C(NNC1=C(C(=O)C(F)(F)F)CCC1)c1ccc(Cl)cc1
CCc1ccc2c(c1)C1(NN=C(c3ccccc3)S1)C(=O)N2 (stereo unspecified)
CCc1ccc2c(c1)C1(NN=C(c3ccc(C)cc3)S1)C(=O)N2 (stereo unspecified)
Cc1oc2c(F)c(F)c(F)c(F)c2c1S(=O)(=O)Nc1cccc(C(F)(F)F)c1
CC(/C=C1\SC(=S)N(C(C(=O)O)c2ccccc2)C1=O)=C\c1ccccc1 (stereo unspecified)
Cc1noc(NS(=O)(=O)c2ccc(NC(=O)c3oc4ccc(Cl)cc4c3C)cc2)c1C
Nc1c(C(=O)NCCN2CCOCC2)c2nc3ccccc3nc2n1CCc1ccccc1F
O=C(Nc1cccc(C(F)(F)F)c1)C1CCN(S(=O)(=O)c2cccnc2)CC1
O=C(CSc1ccc2ccccc2c1)Nc1ccncc1
CCc1nnc(NC(=O)CSc2ncc(-c3ccccc3)n2C)s1
COc1ccc(Br)cc1C(=O)NC(=S)Nc1ccc(Cl)c(C(=O)O)c1
O=C(NNC(=S)Nc1ccc(Br)cc1)c1ccccc1Br
CC(Oc1ccc(Cl)cc1)C(=O)NNC(=S)NC(=O)c1ccco1 (stereo unspecified)
CCCc1cc(=O)[nH]c(SCc2nc3ccccc3s2)n1
O=C(CCc1ccccc1)c1c(O)cc(O)cc1O
COc1ccccc1-c1coc2cc(O)cc(O)c2c1=O
Cc1cc(S(=O)(=O)NCc2ccncc2)c(C)cc1Br
O=C(Nc1ccccc1Cl)c1ccc(S(=O)(=O)NCC2CCCO2)cc1 (stereo unspecified)
CCC1CCCCN1CCCNC(=O)c1ccc(N2CCOCC2)c(NS(=O)(=O)c2ccc(OC)cc2)c1 (stereo unspecified)
Cc1ccccc1CNS(=O)(=O)c1ccc2c(c1)OCCO2
Cc1ccc(Oc2ccc(S(=O)(=O)NCC(C)(C)N3CCOCC3)cc2)cc1
COc1ccc(-n2cnnc2SCC(=O)Nc2cc(S(=O)(=O)N3CCCCC3)ccc2C)cc1
CCOC(=O)c1ccc(NS(=O)(=O)c2ccc3c(c2)NC(=O)CCS3)cc1
Cc1ccccc1C(=O)NNC(=S)NC(=O)COc1ccccc1
Cc1cccc(C(=O)NNC(=S)NC(=O)c2cccs2)c1
Cc1cccc(C(=O)NC(=S)NNC(=O)c2cccs2)c1
Cc1ccc(C)c(NCC(=O)NNC(=S)Nc2ccccc2)c1
Cc1ccccc1C(=O)NNC(=S)NC(=O)c1ccc(Cl)cc1Cl
